In PubChem BioAssay AID686978 (National Center for Advancing Translational Sciences (NCATS), 2013):
Screen size: about 420,000 compounds; about 64,000 (15%) were called active. About 27% were inconclusive and are not listed. Calls follow the shape of the dose curve; as a rule, active = well fitted inhibition curve with a large enough effect; inconclusive = small, poorly fitted or top-dose-only effect; inactive = flat fitted curve, though single readings scatter. A selection follows. Entries that show only a call come without a potency.

Test: qHTS for Inhibitors of human tyrosyl-DNA phosphodiesterase 1 (TDP1): qHTS in cells in absence of CPT; also: nearly all actives have a fitted effect of over 55% in size
Conditions: DT40 Tdp1-/- hTDP1 cells, no CPT, ATP luminescence, 48 h; activity change, negative = growth inhibition: at 46.2 µM (top of the series)
Description: Human tyrosyl-DNA phosphodiesterase 1 (TDP1) is a novel repair gene, and we propose to use it as a new target for anticancer drug development. TDP1 is not an essential protein, but under treatment with topoisomerase I poison (camptothecin: CPT), TDP1 works as a critical factor for cell survival. To directly identify novel TDP1 inhibitors active in a cellular environment, we have knocked-out the Tdp1 gene in chicken DT40 cells (Tdp1-/-) and generated a complemented counterpart cells that contains a stable transfection of the human TDP1 gene (Tdp1-/-;hTDP1 cells). For the primary screen, Tdp1-/-;hTDP1 cells will be exposed to small molecules in the presence or absence of CPT, and their growth kinetics will be evaluated after 48 hours by measuring ATP activity. […] The hit compounds will then be evaluated in the presence or absence of CPT using Tdp1-/- cells. […] In tertiary assays, biochemical gel-based assays will be used to assess whether the hit compounds specifically target TDP1.
To this end, we have screened this cell line against the MLSMR in two primary screens. In one screen we add CPT and in the other we screen in the absence of CPT; this AID represents the screen where CPT was absent.
NIH Chemical Genomics Center [NCGC]
NIH Molecular Libraries Probe Centers Network [MLPCN]
Assay Submitter (PI): Yves Pommier, NCI
DT40-hTDP1 cells without 20 nM Camptothecin (add 20 microL of DMSO in 1 L of cell culture medium) were dispensed at 400 cells/5microL/well in tissue culture treated 1536-well white wall/solid bottom assay plates (Greiner Bio-One North America, NC, U.S.A.) using a Multidrop Combi 8 channel dispenser (Thermo Fisher, Waltham, MA, USA). 23 nL compounds and controls were transferred using the pin tool (Kalypsys, San Diego, CA, USA) to the assay plates. The assay plates were then incubated at 37 masculineC for a minimum 48 hr. Three microL of Cell Titer Glo solution was added to the plates and incubated at RT in dark for 30 min. Luminescence was read using ViewLux (Perkin Elmer) with 1 sec exposure slow speed, high gain and 2x binning.
Potency is read from the fitted curve at half-maximal effect.

Compound | Potency
Cc1c(CC(=O)NCCCCCC(=O)O)c(=O)oc2cc3occ(-c4ccccc4)c3cc12 | inactive
O=C1CCC(=O)N1c1ccc(NCCc2ccccc2F)c([N+](=O)[O-])c1 | inactive
COc1ccccc1NC(=O)c1c(Br)cnn1C | inactive
COc1ccc(NC(=O)CCN2C(=O)/C(=C/c3ccc4c(c3)OCO4)SC2=S)cc1 | inactive
CC(C)c1ccc(Cn2c(COc3ccccc3)nc3ccccc32)cc1 | 20.6 µM (active)
O=c1[nH]c2c(c(=O)n1-c1ccccc1)CCO2 | inactive
COc1ccc(CNC(=O)COC(=O)C2=Cc3ccccc3OC2)cc1 | inactive
O=C(NCc1cn2ccsc2n1)Nc1cccc(Cl)c1 | inactive
CC1=C(C(=O)N(C)C)CC(CC(=O)NCCN2CCOCC2)C(=O)N1Cc1ccccc1 (stereo unspecified) | inactive
O=C(NCc1ccc2c(c1)OCO2)c1c(-c2ccsc2)sc2ccccc12 | 14.6 µM (active)
O=C(CS(=O)(=O)Cc1ccccc1)NCC1CCCO1 (stereo unspecified) | inactive
Cc1cc(S(=O)(=O)NC2CCCC2)ccc1-n1cnnn1 | inactive
CCC(C)[C@H](NC(=O)N1CCn2c1nc1ccccc12)C(=O)NCc1ccc(OC)cc1 (stereo partly specified) | 16.4 µM (active)
COc1ccc(CNC(=O)CN2C(=O)NC3(CCCc4sccc43)C2=O)cc1 (stereo unspecified) | inactive
COc1ccc(NC(=O)CS(=O)(=O)c2ccccc2)cc1 | inactive
COc1ccc(-c2cn3c(C)c(C(=O)Nc4cc(C)cc(C)c4)sc3n2)cc1 | 16.4 µM (active)
Cc1cccc(CCNC(=O)Cn2ncc3c([nH]c4ccc(C)cc43)c2=O)c1 | inactive
O=C(NCc1ccco1)c1nn2cccnc2c1Cl | inactive
Cc1onc(C(=O)Nc2ccc3c(c2)OCO3)c1[N+](=O)[O-] | inactive
CN(CC(=O)Nc1ccc(F)cc1)CC(=O)N1CCCCC1 | inactive
COc1cccc(C(=O)NNS(=O)(=O)c2ccc(F)cc2)c1 | inactive
CSCCC(C(=O)NC1=NCCS1)N1C(=O)c2ccccc2C1=O (stereo unspecified) | inactive

Compound | Potency
CCCCOc1ccc(C(=O)NO)cc1 | 15.8 µM (active)
CS(=O)(=O)N(CC(=O)Nc1ccc(F)cc1)C1CCCCC1 | inactive
COc1ccc(OCCCC(=O)NCCc2ccccc2)cc1 | inactive
CCOC(=O)N1CCN(c2c(NCCCN3CCCC(C)C3)c(=O)c2=O)CC1 (stereo unspecified) | inactive
COc1ccc(Oc2ncc3nc(-c4ccc(F)cc4)c(=O)n(C)c3n2)cc1 | inactive
Nc1nnc(SCCN2C(=O)c3ccccc3S2(=O)=O)s1 | inactive
O=C(Nc1cccc2ccccc12)N1CCN(Cc2ccc3c(c2)OCO3)CC1 | inactive
Cc1ccc(N2CC(NC(=O)Cc3cccs3)CC2=O)cc1 (stereo unspecified) | inactive
Cn1ccc(=Nc2ccc(NC(=O)c3ccc(N=c4ccn(C)c5ccc([N+](=O)[O-])cc45)cc3)cc2)cc1 | 3.66 µM (active)
O=C(CSCc1ccc([N+](=O)[O-])cc1)Nc1cccc(C(=O)Nc2ccccc2C(=O)O)c1 | inactive
N#C/C(=C\c1cccc(F)c1)c1nc(-c2cc3c(ccc4ccccc43)oc2=O)cs1 | inactive
CCOCCCNC(=O)c1c[nH]c2cc(C)ccc2c1=O | inactive
CCC(=O)OCc1c(C(F)(F)F)nn(C)c1Oc1cccc(C(F)(F)F)c1 | inactive
Cc1cccc(-c2nc(Nc3ccc(O)cc3)c3ccccc3n2)c1 | 20.6 µM (active)
CNC[C@H]1OCc2cnnn2CCCC(=O)N([C@H](C)CO)C[C@@H]1C | inactive
COC(=O)c1cc(C(=O)N(Cc2ccccc2)c2ccccn2)cc([N+](=O)[O-])c1 | inactive
COc1ccc(C)cc1NC(=O)CSc1cccc[n+]1[O-] | inactive
O=C(CN1CCN(S(=O)(=O)c2cccc(Cl)c2)CC1)N1CCCCC1 | inactive
O=C(CN1CCC(O)(c2ccccc2)CC1)Nc1ccc2c(c1)OCCO2 | inactive
CC(C[N+](C)(C)C)OC(N)=O (stereo unspecified) | inactive
O=C(C[C@H]1C[C@H]2c3cc(NS(=O)(=O)c4ccc(F)cc4)ccc3O[C@H]2[C@H](CO)O1)NCc1cc(F)ccc1F | 18.4 µM (active)
COc1cc(SC#N)ccc1N=Cc1c(C)[nH]n(-c2ccc(C)cc2)c1=O | 3.66 µM (active)

Compound | Potency
COc1ccc(C(=O)NC2CC2)cc1OC1CCN(Cc2cnn(C)c2)CC1 | inactive
CCc1nnc(NS(=O)(=O)c2ccc(NC(=S)NC(=O)/C=C/c3cccs3)cc2)s1 | inactive
Cc1ccc(S(=O)(=O)N(Cc2cc3ccccc3[nH]c2=O)CC2CCCO2)cc1 (stereo unspecified) | inactive
C=CCOC(=O)C1=C(C)NC(C)=C(C(=O)OCC=C)C1c1cccs1 | 18.4 µM (active)
Cn1cc([N+](=O)[O-])c(C(=O)Nc2cnn(Cc3ccc(F)cc3)c2)n1 | inactive
COc1ccc(-c2cn3nc(N4CCCC(C(=O)NCCCOC(C)C)C4)sc3n2)cc1 (stereo unspecified) | 18.4 µM (active)
CCCn1c(SCC(=O)c2ccc3c(c2)OCCO3)nnc1C(C)C | 20.6 µM (active)
CCC(c1nnnn1C1CCCC1)N1CCN(C(=O)c2ccco2)CC1 (stereo unspecified) | inactive
Cc1cc(=O)n2nc(N3CCCC(C(=O)NCc4cccc(Cl)c4)C3)sc2n1 (stereo unspecified) | inactive
Cn1cc(CN2CCCCC2c2ccccn2)c(-c2ccc3c(c2)OCCO3)n1 (stereo unspecified) | inactive
N#C/C(=C1\CCCN1)c1nc(-c2ccccc2)cs1 | inactive
CCc1nnc(NC(=O)c2ccc(S(=O)(=O)NC3CCCCC3)cc2)s1 | inactive
COc1cc(OC)cc(C(=O)NCCc2csc3nc(-c4ccccc4F)nn23)c1 | inactive
COc1cccc(S(=O)(=O)NCc2ccc(C(=O)NCc3ccccn3)cc2)c1 | 0.92 µM (active)
COc1ccc(/C=C(\C#N)c2c[nH]c3ccccc23)cc1 | 0.651 µM (active)
C=CCNc1nc(C)nc(OC)n1 | inactive
OC(CNC1CCCC1)COc1ccc(F)cc1 (stereo unspecified) | inactive
Cc1cc(C)nc(NC(=O)/C=C/c2ccc(Cl)cc2)n1 | inactive
O=C(C1CCN(C2CCN(Cc3cccc4c3OCO4)CC2)CC1)N1CCOCC1 | inactive
NS(=O)(=O)c1ccc(NC(=O)COC(=O)c2ccco2)cc1 | inactive
Cc1oc2ncn(CC(C)C)c(=O)c2c1C(=O)N1CCN(c2ccccc2F)CC1 | inactive
O=c1c2ccccc2c(-c2ccccc2)nn1-c1ccccn1 | inactive

Compound | Potency
CN1CCC(N(C)C(=O)c2ccc(Cl)c(S(=O)(=O)Nc3ccc(Cl)cc3)c2)CC1 | inactive
O=C(Nc1ccc(OCCO)cc1)c1csc([C@H]2C[C@H](O)[C@@H](CO)O2)n1 | inactive
CCOC(=O)CSc1nnc(-c2ccncc2)o1 | inactive
Cc1ccc(-c2n[nH]c(=S)n2/N=C/c2cc3c(cc2[N+](=O)[O-])OCO3)cc1 | inactive
CCOc1ncccc1C(=O)N(C)CC(=O)Nc1ccc(F)cc1 | inactive
COc1ccccc1CNC(=O)Cn1cc2c(n1)CCCC2 | inactive
CCCCCNC(=O)C1c2ccccc2Oc2ccccc21 | inactive
CC(=O)Nc1ccc(OCC(=O)NCc2ccc(C)cc2)cc1 | inactive
Cc1cc(NC(=O)CCC(=O)N(CC(=O)NC2CCCC2)c2ccc(F)cc2)no1 | inactive
Nc1c(C(=O)Nc2ccc3c(c2)OCCO3)nnn1Cc1ccccc1 | inactive
CC1(C)c2[nH]c3ccccc3c2C[C@H]2C(=O)N(N)CC(=O)N21 | inactive
O=c1[nH]cnc(O)c1C(c1ccc(F)cc1)c1c(O)nc[nH]c1=O | inactive
CSc1ccccc1C(=O)OCC(=O)N1CCN(C(C)=O)CC1 | inactive
CC1CCN(C(=O)c2ccc(CSc3ccc(Cl)cc3)cc2)CC1 | 16.4 µM (active)
CCCCCCCCCCCC(=O)O[C@H](CC(=O)O)C[N+](C)(C)C | inactive
Cc1cccc(-n2ncc(C(=O)N3CCc4ccccc4C3)c2C2CCN(C(=O)OC(C)(C)C)CC2)c1 | inactive
O=[N+]([O-])c1ccc(NC(=S)N2CCN(c3ccccn3)CC2)cc1 | 11.6 µM (active)
Cc1ccc(NC(=S)NCCN2CCOCC2)cc1 | inactive
CC1=CC(=C(C#N)c2nc3ccccc3s2)C=C(C)N1c1ccc(F)cc1F | 18.4 µM (active)
COc1cccc(OC)c1C(=O)Nc1sc2c(c1C(N)=O)CCCC2 | inactive
CC(=O)c1ccc(OCC(O)CN2CCN(S(=O)(=O)c3cccc(Br)c3)CC2)cc1 (stereo unspecified) | inactive
COCCNc1ccnc(-c2cccc(NS(C)(=O)=O)c2)n1 | inactive

Compound | Potency
Cc1ccc(S(=O)(=O)N2CCC(N3CCCCCC3)CC2)cc1 | inactive
CNC(=O)N1c2ccccc2C=Cc2ccccc21 | inactive
CC(C)(C)C(=O)N(Cc1ccccc1)c1ccccn1 | inactive
CCN(CC)CCCNC(=O)CCc1ccccc1 | inactive
Cc1cc(/C=C2\SC(=Nc3ccc(N4CCOCC4)cc3)N(C)C2=O)c(C)n1-c1cccnc1 | inactive
CCCN(CCC)S(=O)(=O)c1ccc(C(=O)N2CC3CCC(CC3)C2)cc1 | 23.1 µM (active)
CC(=O)NC12CC3CC(C1)CC(C(=O)N1CCN(C(=O)c4ccco4)CC1)(C3)C2 | inactive
COc1ccc(CNC(=O)C[C@H]2C[C@H](C(=O)N3CCOCC3)[C@@]3(CCC4CCCC4)c4[nH]c5ccc(Cl)cc5c4CCN3C2=O)cc1OC | 18.4 µM (active)
COc1ccc(NC(=O)NC2CC3CCCC(C2)N3Cc2ccccc2)cc1 (stereo unspecified) | inactive
COc1ccccc1CNC(=O)c1ccc(SC)cc1OC | 15.8 µM (active)
CN1CCN(Cc2nc3c(c(=O)n(C)c(=O)n3C)n2Cc2cccc3ccccc23)CC1 | inactive
COC(=O)c1ccc(NC(=O)c2cccc3c2C(=O)N(C2CCCCC2)C3)cc1 | inactive
Cc1cc(=O)[nH]c(=S)[nH]1 | inactive
COC1=CCC2([N+](=O)[O-])CN(CC(=O)O)CC1([N+](=O)[O-])C2 (stereo unspecified) | inactive
O=C1OCCC1=COCCCCOC=C1CCOC1=O | inactive
C=CCCC(=O)N1C[C@H]2CON(C)[C@H]2C[C@H]1c1cccc(Nc2ccccc2)c1 | inactive
COc1cccc(OC)c1C(=O)Nc1c(C(=O)N2CCN(c3ccccn3)CC2)oc2ccccc12 | 25.9 µM (active)
CN(C)Cc1c(O)ccc2c(=O)c(-c3ccccc3Cl)coc12 | inactive
